The text below walks through data of PubChem BioAssay.

Active and inactive are the calls of the source.

Experiment [1] is described as follows: optical density shifts of acrAB sulA E. coli – strain DRC41, OD650, 48 h, E. coli filamentation inducer project, primary screen (AID 1152).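 Note: E. coli MC1000 strain DRC41 lacking acrAB efflux pump and sulA.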 The settings on record: higher = more signal, called active from +8 up or from −8 down.
A short description of experiment [2]: probe aLefty1 binding on compound microarray – biochemical, small-molecule microarray, 635/667 nm fluorescence, primary screen (AID 1153).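 Note: score merges spot fluorescence with signal-to-noise ratio from the scanned slide images.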 The following applies: higher = more signal.
Experiment [3] can be described thus: plasmodial surface anion channel blockers, osmotic lysis – cell-based, P. falciparum Indochina, OD700, 1 h, primary screen (AID 1154). The settings on record: P. falciparum Indochina infected RBC osmotic lysis, higher = more signal, called active from +8 up or from −8 down.
Experiment [4] is described as follows: plasmodial surface anion channel blockers, osmotic lysis – cell-based, P. falciparum Indochina, OD700, 2 h, primary screen (AID 1155).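 Note: lysis reports solute entry through the parasite surface anion channel PSAC.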 The settings on record: P. falciparum Indochina infected erythrocytes, higher = more signal, called active from +8 up or from −8 down.
A short description of experiment [5]: changes in parasitized red cell lysis, either direction – P. falciparum Indochina, OD700, 3 h, PSAC antagonist project, primary screen (AID 1156). The settings on record: P. falciparum-infected erythrocytes, osmotic lysis, higher = more signal, called active from +8 up or from −8 down.
The nature of experiment [6]: plasmodial surface anion channel blockers, osmotic lysis – cell-based, P. falciparum Indochina, OD700, 18 h, primary screen (AID 1157). The settings on record: P. falciparum Indochina infected erythrocytes, osmotic lysis OD700, 18 h; higher = more signal, called active from +8 up or from −8 down.
The nature of experiment [7]: S6 kinase pathway phospho-S6 level changes – cell-based, A549, cytoblot, luminescence, serum-stimulated, primary screen (AID 1158).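 Note: serum-stimulated A549 lung adenocarcinoma cells; signal is phosphorylated S6 detected by cytoblot immunostaining with HRP secondary.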 The settings on record: 5 h, higher = more signal.
The target of experiment [8] is NADPH oxidase 2 (Homo sapiens) (UniProt P04839). Nature of the experiment: compounds shifting NOX2 Amplex Red fluorescence – cell-based, HEK293-NOX2, PMA-stimulated, NOX inhibitor project, primary screen (AID 1159). Note: test concentration not given here. The following applies: 45 min, higher = more signal, called active from +8 up or from −8 down.
Sequence of NADPH oxidase 2 (Homo sapiens) (P04839 whole entry, looked up): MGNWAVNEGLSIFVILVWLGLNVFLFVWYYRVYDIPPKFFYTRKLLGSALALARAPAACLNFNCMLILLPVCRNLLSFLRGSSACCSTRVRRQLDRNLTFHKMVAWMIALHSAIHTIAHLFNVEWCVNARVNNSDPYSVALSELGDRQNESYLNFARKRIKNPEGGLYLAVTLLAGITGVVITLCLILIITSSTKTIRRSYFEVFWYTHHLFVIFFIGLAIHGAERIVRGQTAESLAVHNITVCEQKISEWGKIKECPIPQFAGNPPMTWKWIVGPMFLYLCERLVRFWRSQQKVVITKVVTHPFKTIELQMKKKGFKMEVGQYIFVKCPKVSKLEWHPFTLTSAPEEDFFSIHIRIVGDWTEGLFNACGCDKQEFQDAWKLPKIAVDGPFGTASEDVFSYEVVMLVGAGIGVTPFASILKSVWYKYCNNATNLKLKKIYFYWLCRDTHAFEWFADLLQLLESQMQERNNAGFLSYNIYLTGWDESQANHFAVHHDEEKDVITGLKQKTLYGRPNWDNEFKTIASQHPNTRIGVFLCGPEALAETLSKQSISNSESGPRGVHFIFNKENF
The target in experiment [9] is NADPH oxidase 4 (Homo sapiens) (UniProt Q9NPH5). Kind of experiment: compounds shifting NOX4 Amplex Red fluorescence – cell-based, HEK293-NOX4, tetracycline-induced, NOX inhibitor project, primary screen (AID 1160). The following applies: HEK293-NOX4, Amplex Red H2O2 fluorescence, 45 min; higher = more signal, called active from +8 up or from −8 down.
Sequence of NADPH oxidase 4 (Homo sapiens) (Q9NPH5 whole entry, looked up): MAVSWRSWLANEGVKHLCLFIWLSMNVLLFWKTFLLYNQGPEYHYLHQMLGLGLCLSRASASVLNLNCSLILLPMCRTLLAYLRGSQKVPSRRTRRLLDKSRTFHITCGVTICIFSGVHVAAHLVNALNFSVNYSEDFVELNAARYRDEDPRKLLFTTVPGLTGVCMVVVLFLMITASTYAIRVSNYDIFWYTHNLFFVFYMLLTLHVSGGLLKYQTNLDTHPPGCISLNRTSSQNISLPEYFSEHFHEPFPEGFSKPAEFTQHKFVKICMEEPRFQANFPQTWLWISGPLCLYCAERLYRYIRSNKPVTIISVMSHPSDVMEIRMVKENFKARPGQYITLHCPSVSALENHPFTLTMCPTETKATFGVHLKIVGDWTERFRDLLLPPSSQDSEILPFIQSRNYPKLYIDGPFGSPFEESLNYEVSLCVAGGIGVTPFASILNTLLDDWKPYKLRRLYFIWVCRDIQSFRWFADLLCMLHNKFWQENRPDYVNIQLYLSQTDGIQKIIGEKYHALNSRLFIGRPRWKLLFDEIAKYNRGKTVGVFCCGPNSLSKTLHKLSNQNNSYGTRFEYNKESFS
Experiment [10] has as its target NADPH oxidase 5 (Homo sapiens) (UniProt Q96PH1). Nature of the experiment: compounds shifting NOX5 Amplex Red fluorescence – cell-based, HEK293-NOX5, NOX inhibitor project, primary screen (AID 1161). The following applies: HEK293-NOX5, ionomycin, 45 min, higher = more signal.

Sequence of NADPH oxidase 5 (Homo sapiens) (Q96PH1 whole entry, looked up): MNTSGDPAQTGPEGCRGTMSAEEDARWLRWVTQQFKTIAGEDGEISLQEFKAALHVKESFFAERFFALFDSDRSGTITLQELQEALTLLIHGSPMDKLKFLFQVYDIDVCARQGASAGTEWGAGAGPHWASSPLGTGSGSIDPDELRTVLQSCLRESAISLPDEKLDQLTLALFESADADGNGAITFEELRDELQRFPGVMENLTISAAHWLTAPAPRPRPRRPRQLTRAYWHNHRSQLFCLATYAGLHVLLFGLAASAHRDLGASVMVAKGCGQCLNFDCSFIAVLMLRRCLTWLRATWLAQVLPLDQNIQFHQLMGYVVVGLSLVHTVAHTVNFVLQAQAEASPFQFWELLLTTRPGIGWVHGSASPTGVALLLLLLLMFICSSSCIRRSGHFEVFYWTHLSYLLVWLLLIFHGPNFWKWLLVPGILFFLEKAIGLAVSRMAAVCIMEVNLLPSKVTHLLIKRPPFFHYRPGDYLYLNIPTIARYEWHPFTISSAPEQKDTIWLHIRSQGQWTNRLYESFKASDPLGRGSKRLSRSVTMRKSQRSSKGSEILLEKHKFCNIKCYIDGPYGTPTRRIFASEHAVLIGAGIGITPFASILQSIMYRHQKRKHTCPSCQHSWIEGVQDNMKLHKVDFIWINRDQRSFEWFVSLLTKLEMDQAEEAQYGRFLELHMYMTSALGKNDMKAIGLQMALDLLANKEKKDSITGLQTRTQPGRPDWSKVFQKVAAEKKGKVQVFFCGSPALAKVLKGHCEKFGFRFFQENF

With `[N-]=[N+]=NCc1ccccc1C[C@]1(C(=O)O)N=C(c2ccc(OCCCO)cc2)O[C@H]1c1ccccc1N=[N+]=[N-]`, the z-score in [1] is 0.23 (inactive); in experiment [3], 36.3 (active); in experiment [4], 33.8 (active); in experiment [5] it was 4.02 (inactive); in experiment [6], 10 (active); in experiment [7], 0.468. For the same compound, the figures for the z-score in [8], in experiment [9] and in experiment [10] were -2.14 (inactive), 0.705 (inactive) and -1.92, respectively. In experiment [2], this compound had a composite z-score of 0.396.
For the compound `COc1ccc([Si](C)(C)[C@H]2[C@H](CCO)O[C@@]3(C(=O)N(Cc4ccc(N5C(=O)COc6ccccc65)cc4)c4ccccc43)[C@@H]2C)cc1`, the z-score is -0.609 (inactive) in [1]; 5 (inactive) in experiment [3]; 2.39 (inactive) in experiment [4]; -0.645 (inactive) in experiment [5]; 1.41 (inactive) in experiment [6]; 0.328 in [7]. For the same compound, the z-score in experiment [8] is -0.916 (inactive); in [9] it was 1.3 (inactive); in [10], 2. In [2], the composite z-score is -0.0094.
As for `CCCC=C(CCC)[C@@H](NC(=O)Oc1ccc(F)cc1)c1ccc(C(=O)OC)cc1`, the z-score is -0.755 (inactive) in [1]; 0.454 (inactive) in [3]; 1.34 (inactive) in experiment [4]; -1.54 (inactive) in experiment [5]; 1.35 (inactive) in experiment [6]; 0.298 in experiment [7]. Also, the results for the z-score in experiment [8], in experiment [9] and in experiment [10] were -0.395 (inactive), -1.17 (inactive) and -0.592, respectively. The same compound gave a composite z-score in experiment [2] of 0.221.
On to `O=C1NC(=O)C2C1C=CC(C(O)C(c1ccccc1)c1ccccc1)N2Nc1ccc(Cl)cc1Cl` (stereo not given), for which the z-score is -1.53 (inactive) in [1]; 8.4 (active) in [3]; 2.11 (inactive) in [4]; 0.537 (inactive) in experiment [5]; 2.49 (inactive) in experiment [6]; -1.02 in experiment [7]. Besides, the figures for the z-score in [8], in experiment [9] and in experiment [10] were -0.421 (inactive), -5.03 (inactive) and -2.4, respectively. Moreover, the composite z-score in experiment [2] was found to be 0.42.
As for `O=C1NC(=O)C2C1C=CC(C(O)c1cccc3ccccc13)N2Nc1ccccn1` (stereo not given), the z-score in experiment [1] is -0.0275 (inactive); in experiment [3] it was 1.06 (inactive); in [4] it was 0.344 (inactive); in experiment [5] it was 0.274 (inactive); in experiment [6], 0.899 (inactive); in experiment [7] it was -0.562. Also, the figures for the z-score in experiment [8], in [9] and in experiment [10] were -1.2 (inactive), -2.83 (inactive) and -2.36, respectively. Besides, the composite z-score in experiment [2] is 0.137.
As to `CCC(CC)C(O)C1C=CC2C(=O)N(C)C(=O)C2N1Nc1ccccc1` (stereo not given), the z-score in experiment [1] was -0.39 (inactive); in experiment [3] it was 1.11 (inactive); in experiment [4] it was 1.09 (inactive); in experiment [5], 0.0973 (inactive); in experiment [6], 0.951 (inactive); in experiment [7], -0.835. The z-score was -1.73 (inactive) in experiment [8], -3.49 (inactive) in experiment [9] and -3.77 in [10]. The composite z-score in experiment [2] came out at 0.173.
As for `O=C1OCCC=C[C@H]2OC34C=CCN(CCN5CCOCC5)C(=O)[C@H]3N(CCCCCCO)C(=O)[C@@H]4C12` (stereo not given in full), the z-score in [1] is 0.36 (inactive); in [3] it was 0.683 (inactive); in experiment [4], 0.539 (inactive); in experiment [5] it was 0.835 (inactive); in [6], 0.353 (inactive); in experiment [7], -0.156. Further, the z-score is 0.658 (inactive) in experiment [8], -0.289 (inactive) in experiment [9] and 1.67 in experiment [10]. In addition, in experiment [2], the composite z-score is -0.286.
For `COc1ccc(C(=O)O[C@H]2CC[C@]3(C)C4=C(CCC3C2(C)C)[C@]2(C)CC[C@H]([C@H](C)CCCC(C)C)[C@@]2(C)CC4)cc1` (stereo not given in full), the z-score in experiment [1] was 3.06 (inactive); in [3], -0.44 (inactive); in [4] it was -0.787 (inactive); in experiment [5], -0.246 (inactive); in experiment [6] it was -1.6 (inactive); in experiment [7], 1.86. The results for the z-score in experiment [8], in experiment [9] and in [10] were -0.13 (inactive), 0.257 (inactive) and 0.467, respectively. Besides, the composite z-score in experiment [2] is -0.192.
On to `CC(=O)NCCCC[C@@H]1NC(=O)[C@@H]2C[C@H](C(=O)NCCCCN(C)C)[C@H](c3cccc(OCCO)c3)N2C1=O`, for which the z-score is 0.522 (inactive) in experiment [1]; 0.628 (inactive) in [3]; 0.0655 (inactive) in [4]; -0.0825 (inactive) in experiment [5]; 0.105 (inactive) in experiment [6]; -0.326 in experiment [7]. The values for the z-score in experiment [8], in experiment [9] and in [10] were -0.0869 (inactive), -0.115 (inactive) and -0.205, respectively. Moreover, the composite z-score in [2] was -0.243.
With `C[C@@]1([C@@H](NC(=O)c2ccccc2)c2ccc(-c3ccccc3)cc2)C[C@H]1C1CCCCC1`, the z-score in [1] was -2.22 (inactive); in experiment [3], -0.118 (inactive); in experiment [4], 0.28 (inactive); in experiment [5], 0.833 (inactive); in experiment [6], 0.888 (inactive); in experiment [7] it was 0.994. Moreover, the z-score in experiment [8] was -0.658 (inactive); in experiment [9], -1.06 (inactive); in experiment [10], -0.782. The compound also had a composite z-score in experiment [2] of 0.476.
Consider `CN(C)CCCCCCNC(=O)[C@@H]1C[C@@H]2C(=O)N[C@@H](CCCCN)C(=O)N2[C@@H]1c1cccc(OCCO)c1`, for which the z-score is -0.374 (inactive) in experiment [1]; 1.59 (inactive) in experiment [3]; -0.644 (inactive) in experiment [4]; 0.0026 (inactive) in experiment [5]; -2.47 (inactive) in experiment [6]; 1.51 in experiment [7]. Besides, the z-score in [8] is 0.853 (inactive); in experiment [9] it was 0.7 (inactive); in experiment [10], 1.95. In experiment [2], this compound gave a composite z-score of 2.74.
In the case of `CC(C)c1ccc(NN2C(C(O)C(c3ccccc3)c3ccccc3)C=CC3C(=O)N(c4ccccc4)C(=O)C32)cc1` (stereo not given), the z-score in [1] was -1.98 (inactive); in experiment [3], 0.363 (inactive); in experiment [4], 1.32 (inactive); in experiment [5], 0.771 (inactive); in [6], 0.948 (inactive); in experiment [7] it was -0.582. Also, the figures for the z-score in experiment [8], in [9] and in [10] were -1 (inactive), -4.56 (inactive) and -4.98, respectively. The composite z-score in [2] amounted to 0.497.
As for `C=CCC(OC(C)=O)[C@@H]1[C@@H](N(Cc2ccc(-c3cccc(C(F)(F)F)c3)o2)C(=O)Cc2ccc(F)cc2)c2cc(OCCCO)ccc2N1C(=O)Cc1ccc(OC)cc1` (stereo not given in full), the z-score is 0.29 (inactive) in [1]; 2.58 (inactive) in [3]; -0.307 (inactive) in experiment [4]; -0.876 (inactive) in [5]; -0.668 (inactive) in [6]; 0.317 in [7]. Also, the z-score in experiment [8] was -2.17 (inactive); in [9], 0.269 (inactive); in [10] it was -0.0149. In [2], this compound registered a composite z-score of -0.191.
